Among the test systems are NCI-H23 lung; NCI-H226 lung; NCI-H322M lung; HOP-62 NSCLC; NCI-H460 lung; HOP-92 NSCLC; NCI-H522 lung; A549/ATCC NSCLC; 786-0 renal; COLO 205 colon.
Holding throughout (test): NCI-60 one-dose screen, 48 h (100 = growth as untreated, 0 = no growth, -100 = all killed)
Holding throughout (conditions): 10 µM unless noted

The panel holds about 83,000 compounds, 20% with a hit somewhere; the sample as a whole holds those more often.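 Interpretation: 100, growth as untreated; towards 0, rising growth inhibition; 0, no net growth; 0 to -100, cell death. Compounds scoring below 10 were considered active.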 Unmarked numbers belong to inactive results. The source made the active and inactive calls.

As to `O=C(Cn1c(=O)sc2nc3ccccc3nc21)Nc1ncc(Cc2cccc(Cl)c2Cl)s1`, the growth with NCI-H23 lung is 97.1%; in the assay with NCI-H226 lung, 86.5%; with NCI-H322M lung it was 97.1%; in the assay with HOP-62 NSCLC, 97.2%; with NCI-H460 lung, 104%; with HOP-92 NSCLC it was 100%. Further, the growth was 82.5% with NCI-H522 lung, 99.6% with A549/ATCC NSCLC, 99.8% in the assay on 786-0 renal and 95.6% in the assay on COLO 205 colon.

For the compound `O=C1CNC(c2ccccc2)C(c2ccccc2)N1` (stereo not given), the growth with NCI-H23 lung is 85.2%; in the assay on NCI-H226 lung it was 99.4%; in the assay with NCI-H322M lung it was 103%; in the assay with HOP-62 NSCLC it was 121%; in the assay on NCI-H460 lung, 103%; with HOP-92 NSCLC it was 86.3%. In addition, the growth with NCI-H522 lung is 88.6%; in the assay on A549/ATCC NSCLC, 93.5%; in the assay on 786-0 renal, 92.4%; with COLO 205 colon, 115%.

As for `CC(C)(C)n1cc(-c2ccnc(NCCCNS(=O)(=O)c3ccc(F)cc3)c2)c(-c2cccc(F)c2)n1`, the growth in the assay on NCI-H23 lung is 67.5%; in the assay with NCI-H226 lung, 60.1%; in the assay with NCI-H322M lung, 91.3%; with HOP-62 NSCLC, 92.2%; with NCI-H460 lung it was 36.1%; with HOP-92 NSCLC, 67.5%. Further, the growth with NCI-H522 lung was 57.2%; with A549/ATCC NSCLC it was 43.5%; in the assay with 786-0 renal, 66.7%; in the assay with COLO 205 colon, 32.6%.

With `O=C(CCCCCCN1CC(=O)N2[C@H](c3cc(Br)cs3)c3[nH]c4ccccc4c3C[C@H]2C1=O)NO`, the growth in the assay with NCI-H23 lung is 50.4%; with NCI-H226 lung, 79.9%; in the assay on NCI-H322M lung, 38.5%; in the assay with HOP-62 NSCLC, 41.8%; in the assay with NCI-H460 lung it was 35.1%; with HOP-92 NSCLC it was 18.2%. For the same compound, the growth was 20.5% in the assay on NCI-H522 lung, 61.1% with A549/ATCC NSCLC, 76.9% with 786-0 renal and 42.6% in the assay on COLO 205 colon.

`CCNc1nc(-c2ccc(Cl)c(OC)c2)c(-c2ccnc(NCCCNS(=O)(=O)c3ccc(Cl)cc3)n2)s1`: the growth in the assay with NCI-H23 lung was 83.7%; in the assay on NCI-H226 lung, 72.2%; with NCI-H322M lung, 101%; with HOP-62 NSCLC it was 61.7%; with NCI-H460 lung, 63.7%; with HOP-92 NSCLC, 20.9%. Besides, the growth with NCI-H522 lung was 28.9%; in the assay with A549/ATCC NSCLC, 44.9%; with 786-0 renal, 54.3%; with COLO 205 colon it was 11.7%.

With `COc1ccc(-c2cc(-c3ccc(Cl)cc3)c(C#N)c(=O)n2CCCCC(=O)Nc2ccccc2N)cc1`, the growth with NCI-H23 lung was 63.4%; in the assay with NCI-H226 lung, 55.3%; in the assay with NCI-H322M lung, 63.8%; in the assay on HOP-62 NSCLC, 64.1%; in the assay with NCI-H460 lung, 37.6%; in the assay with HOP-92 NSCLC, -3.51% (active). In addition, the growth with NCI-H522 lung is 48.6%; in the assay on A549/ATCC NSCLC it was 43.8%; with 786-0 renal it was 68.8%; in the assay on COLO 205 colon, 20.2%.

In the case of `O=C1C(Cl)=C(Nc2ccc(O)cc2)C(=O)N1Cc1ccc(Cl)cc1`, the growth was 85.2% with NCI-H23 lung; 84.5% in the assay with NCI-H226 lung; 77% with NCI-H322M lung; 84.2% in the assay with HOP-62 NSCLC; 78.9% in the assay with NCI-H460 lung; 69.7% in the assay on HOP-92 NSCLC. In addition, the growth in the assay on NCI-H522 lung was 51.9%; in the assay with A549/ATCC NSCLC, 71.6%; in the assay on 786-0 renal, 70.6%; in the assay on COLO 205 colon, 35.8%.

As for `COc1ccc(/C=N/C2=C(C#N)C(c3cccc(Cl)c3)c3c(ccc4ccccc34)O2)cc1` (stereo not given), the growth in the assay on NCI-H23 lung is 53.5%; in the assay on NCI-H226 lung, 36%; in the assay with NCI-H322M lung, 62.7%; with HOP-62 NSCLC, 49.5%; in the assay on NCI-H460 lung, 16.8%; in the assay on HOP-92 NSCLC, 44.8%. The growth in the assay with NCI-H522 lung is 3.61% (active); in the assay on A549/ATCC NSCLC, 44.9%; in the assay on 786-0 renal, 19.8%; with COLO 205 colon it was 31.3%.

Consider `C=C(CNCCc1ccc(O)cc1)[C@@H]1CC[C@]2(CO)CC[C@]3(C)[C@H](CC[C@@H]4[C@@]5(C)CCC(NCCO)C(C)(C)[C@@H]5CC[C@]43C)[C@@H]12` (stereo not given in full), for which the growth with NCI-H23 lung was -33.5% (active); in the assay on NCI-H226 lung, 81.5%; with NCI-H322M lung, -24.5% (active); with HOP-62 NSCLC, -68.7% (active); with NCI-H460 lung, -87.4% (active); in the assay with HOP-92 NSCLC, -62.6% (active). Also, the growth with NCI-H522 lung was -67.2% (active); in the assay on A549/ATCC NSCLC, -39% (active); in the assay with 786-0 renal it was -92.1% (active); in the assay on COLO 205 colon it was -68.5% (active).

As for `C1=C(N2CCCC2)CCC1`, the growth in the assay on NCI-H23 lung was 100%; in the assay on NCI-H226 lung, 109%; in the assay on NCI-H322M lung, 109%; with HOP-62 NSCLC it was 103%; in the assay on NCI-H460 lung it was 93.2%; with HOP-92 NSCLC, 65.8%. For the same compound, the growth in the assay on NCI-H522 lung was 94.6%; in the assay with A549/ATCC NSCLC it was 99%; with 786-0 renal, 105%; with COLO 205 colon, 124%.

Consider `Cc1noc(C)c1C(=O)OCc1coc2ccccc2c1=O`, for which the growth with NCI-H23 lung was 71.3%; in the assay with NCI-H226 lung it was 84.9%; in the assay with NCI-H322M lung, 96.2%; with HOP-62 NSCLC, 87.5%; in the assay with NCI-H460 lung, 83.8%; in the assay on HOP-92 NSCLC, 27.4%. Further, the growth is -15.4% (active) in the assay on NCI-H522 lung, 89.5% in the assay on A549/ATCC NSCLC, 55.4% in the assay with 786-0 renal and 66.6% in the assay with COLO 205 colon.

Source of the values: PubChem BioAssay (NCI).
